Rows were chosen to be rich in hits. Some 2.4% of all compounds tested hit in one or more screens of this group.
D2 ag-1: activates the human D2 dopamine receptor; DiscoveRx PathHunter D2 beta-arrestin, luminescence, 90 min; 100% = 57 uM dopamine signal; activation, % (no concentration beside the values); 360,000 tested, 0.084% active; in the data active = activation above about 40%; inconclusive = between about 15% and that limit
Target sequence (P14416 whole entry, looked up): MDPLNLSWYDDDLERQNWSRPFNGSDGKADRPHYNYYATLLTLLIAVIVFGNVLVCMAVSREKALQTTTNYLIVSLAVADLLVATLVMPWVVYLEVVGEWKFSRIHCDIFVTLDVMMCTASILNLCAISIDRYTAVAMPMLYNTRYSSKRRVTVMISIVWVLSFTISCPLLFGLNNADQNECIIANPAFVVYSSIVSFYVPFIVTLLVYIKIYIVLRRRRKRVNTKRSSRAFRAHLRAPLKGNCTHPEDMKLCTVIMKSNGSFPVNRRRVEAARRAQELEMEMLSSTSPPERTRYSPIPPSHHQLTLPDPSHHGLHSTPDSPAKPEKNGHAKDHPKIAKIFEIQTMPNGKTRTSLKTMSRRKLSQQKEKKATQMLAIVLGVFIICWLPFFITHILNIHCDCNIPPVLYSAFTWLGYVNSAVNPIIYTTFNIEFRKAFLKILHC
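DiscoveRx PathHunter D2 beta-arrestin cells (2,100/well) attached overnight, then compound-stimulated 90 min at 37 C in HBSS/10 mM HEPES/0.1% Tween-20 buffer; beta-galactosidase complementation read by luminescence after 1 h at ambient temperature. Dopamine 57 uM final (EC100) as control.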
D2 PAM-1: positive allosteric modulators of human D2 dopamine receptor | P14416 | DiscoveRx D2 beta-arrestin cells, luminescence, 90 min; 100% = 57 uM dopamine signal | potentiation, % (no concentration beside the values) | 360,000 tested, 0.23% active; in the data active = potentiation above about 50%; inconclusive = mostly about 30% to 49%
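D2 cells co-treated with compound plus 50 nM dopamine (EC20) for 90 min at 37 deg C to detect potentiation. Beta-arrestin recruitment was read as enzyme-fragment luminescence after 1 h at ambient temperature. Full response was set by 57 uM dopamine.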
D2 ag-2: D2 dopamine receptor (human) agonism. activation, % at 2 µM. 340,000 tested, 0.53% active. AID 485358. HEK293 T-REx D2 cells, calcium flux agonist mode;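 active = activation over 3 SD above normal in the single-dose calcium agonist read, cut at about 30% in these data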; note: 0% is about no effect
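Tetracycline-induced HEK293 Trex cells with D2 receptor force-coupled to calcium signaling, plated overnight at 30 C and loaded with no-wash calcium dye. Calcium flux read kinetically for 180 s after compound addition; responses flag agonists.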
D2 antagonist: antagonists of human D2 dopamine receptor; HEK293 TREx D2 cells, calcium flux, dopamine EC80; 340,000 tested, 2% active; inhibition, % at 10 µM; P14416; in the data active = inhibition above about 30%; inactive = below that, where a call was filed; note: 0% is about no effect
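Inhibition of EC80 dopamine-driven calcium flux, recorded kinetically, defines activity here; cells are a tetracycline-induced HEK293 T-REx line expressing force-coupled D2.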
D2 PAM-2: positive allosteric modulators of human D2 dopamine receptor | HEK293 T-REx D2, calcium flux, EC20 dopamine potentiation | AID 485347 | 340,000 tested, 0.34% active | P14416 | potentiation, % at 10 µM;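 active = potentiation over 3 SD above the plate norm, cut at about 30% in these data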; note: 0% is about no effect
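Tetracycline-induced Hek293 Trex D2 cells, force-coupled to calcium, loaded with no-wash calcium dye. Compound added with 180 s kinetic read for agonism, then EC20 dopamine and a further 180 s read for potentiation.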
Starred values were filed as active, the others as inactive; u = inconclusive; x = no result shown.

SMILES	D2 ag-1	D2 PAM-1	D2 ag-2	D2 antagonist	D2 PAM-2
CC(C)Oc1ccc(S(=O)(=O)N2CCOCC2)cc1NC(=O)Cc1c(F)cccc1Cl	-2	16	0	31*	11
Cc1nc2c(-c3ccccc3)c(C)[nH]n2c(=O)c1Cc1ccccc1	5	-13	0	43*	-19
Cc1ccc(C(=O)NC(=S)Nc2cccnc2Cl)cc1	-7	-16	-2	-7	40*
COc1ccc(NC(=O)CSc2nnc3ccc(-c4ccccn4)nn23)cc1OC	-5	-18	0	30*	-10
Cc1ccc(C)c(OCCCn2c(-c3ccc(Cl)cc3)nc3ccccc3c2=O)c1	x	x	1	x	-9
COCCSc1ccccc1C(=O)Nc1ccc(Cl)cc1	1	-17	0	58*	-6
CC1(C)Cc2c(sc3c2C(=O)N(c2ccccc2)C2=NCCN23)CS1	-5	-22	-1	17	46*
CCC1CCCCN1CCCNC(=O)c1sc2nc(C)cc(C)c2c1-n1cccc1 (stereo not given)	x	x	x	x	-6
O=C(c1ccc(F)cc1)N1CCCC(N2CCN(Cc3ccc4c(c3)OCO4)CC2)C1 (stereo not given)	-4	-24	4	-32	-13
COc1ccc(-c2cc3c(=O)n(CC(=O)Nc4cc(F)ccc4F)ccn3n2)cc1OC	x	x	1	x	7
Cc1ccc(NC(=O)CN(C)C(=O)c2cccc(S(=O)(=O)NCc3cccs3)c2)cc1	4	-6	0	-22	-19
O=S(=O)(c1ccc2ccccc2c1)N1CCOCC1	1	-5	1	-4	25
COc1ccc(/C(N)=N/OC(=O)c2ccco2)cc1OC	10	7	0	-6	32*
O=C(CN1CCN(c2ccccc2F)CC1)Nc1ccc2c(c1)CCC2	4	-1	-1	69*	-22
COc1ccc(NC(=S)NNS(=O)(=O)c2ccc3ccccc3c2)c(OC)c1	-1	-5	2	43*	-4
COc1cc(CNCCN2CCOCC2)ccc1OCc1cccc(Cl)c1	-1	-11	0	42*	1
CCc1nnc2c3ccccc3nc(Nc3ccc(F)cc3C)n12	x	x	x	x	-4
CCC(C)(C)n1nnnc1C(c1ccc(O)c(OC)c1)N1CCc2ccccc2C1 (stereo not given)	-1	-10	0	35*	2
O=C(N/N=C/c1cccs1)c1c[nH]c2ccccc12	-4	-25	-1	33*	-19
CC(C)(C)C(=O)NC(=S)NNC(=O)c1ccc(Cl)cc1Cl	-5	-9	116*	91*	-37
N/C(Cc1ccc([N+](=O)[O-])cc1)=N\OC(=O)c1cccc(Br)c1	63*	24	-2	-10	-1
O=C(CCc1ccc(S(=O)(=O)N2CCOCC2)cc1)N/N=C/c1ccc(F)cc1F	1	-7	0	-12	-6
CS(=O)(=O)N(Cc1ccccc1)c1ccc(C(=O)NCC2CCCO2)cc1 (stereo not given)	-3	-5	-1	33*	5
CC1=CC2=NC(=O)/C(=C/c3coc4ccc(Cl)cc4c3=O)C(=N)N2O1	1	0	64*	3	-4
N#CC1=C(N)N2C(=C(C#N)C1c1ccc(Br)cc1)Nc1ccccc12 (stereo not given)	-4	2	9	0	2
SMILES	D2 ag-1	D2 PAM-1	D2 ag-2	D2 antagonist	D2 PAM-2
O=C(N1CCN(Cc2ccccc2)CC1)C12CC3CC(CC(C3)C1)C2	-3	-24	-1	-20	10
CCOc1ccc(C(=O)NNC(=O)CN2C(=O)NC3(CCCC3)C2=O)cc1	-4	3	0	42*	-11
COc1cc(Cl)c(C)cc1NC(=O)NC1COc2ccccc2C1 (stereo not given)	x	x	0	x	-23
Cc1ccc(NC(=O)Cn2c(=O)n(Cc3ccccc3)c(=O)c3sc4ccccc4c32)cc1	x	x	0	x	2
O=C(Nc1nc2n(n1)C(c1ccccc1)C=C(c1ccccc1)N2)c1ccc(Cl)c([N+](=O)[O-])c1 (stereo not given)	x	x	x	x	3
COc1ccc(NCc2cccn2-c2nnc(N3CCCCC3)s2)cc1OC	x	x	-1	x	-1
O=C(COCc1cc(-c2ccc3c(c2)OCO3)on1)Nc1cccc(O)c1	x	x	-1	x	3
O=C(NC1CCCC1)c1ccccc1OCc1ccccc1	1	-7	1	-11	4
O=C(Nc1ccc(Cl)cc1)c1cc2c(-c3ccccc3)nn(-c3ccccc3)c2s1	x	x	x	x	5
Cc1ccc(C)c(S(=O)(=O)c2nnn3c2nc(Nc2ccc(C)c(C)c2)c2ccccc23)c1	x	x	0	x	1
C/C=C(/C)C(=O)Nc1cccc(C2=NOC3(C2)C[C@@H](C(N)=O)N(C(=O)CC)C3)c1 (stereo not given in full)	0	-2	0	43*	-20
CCOC(=O)N/N=C/c1cc(OC)c(O)c(OC)c1	4	-10	0	-15	-7
COc1cc(NC(=O)c2noc(C)c2[N+](=O)[O-])c(OC)cc1Cl	45*	3	-1	-17	-4
COc1ccc(NC(=O)CN2C(=O)C(C)(C)c3ccccc32)cc1Cl	x	x	-1	x	10
COc1cccc(NC(=O)CN(C)C(=O)CC(NC(=O)c2ccccc2Cl)c2ccccc2)c1 (stereo not given)	-1	-5	0	32*	-22
COc1cccc(/C=C/C(=O)Nc2ccc(C(=O)Nc3cccc(S(N)(=O)=O)c3)cc2)c1OC	0	-18	-2	77*	-35
CCN(CC(=O)Nc1cc(Cl)ccc1C)C(=O)C1CC1	-1	-3	0	56*	7
C=CCN(CC=C)C(=S)Nc1cc(Cl)ccc1OC	42*	-19	1	4	-3
CCCNC(=O)Cn1c(=O)/c(=C\c2ccc(-c3ccc([N+](=O)[O-])cc3)o2)s/c1=C\C(=O)C(C)(C)C	-2	7	93*	54*	-14
CCCSc1nnc2n(-c3ccc(OC)cc3)c(=O)c3c4c(sc3n12)COC(C(C)C)C4 (stereo not given)	x	x	x	x	-6
CCOC(=O)C1CCN(Cc2ccc(F)c(F)c2)CC1	0	-15	7	6	-9
CCn1c(CCNS(=O)(=O)c2ccccc2Br)nnc1SC	-1	-6	1	-22	-3
COc1ccc(/C=N/N(C(C)=O)c2nc(-c3ccc(C)cc3)cs2)cc1	-1	18	-1	-21	30*
CCOc1ccc(Oc2ccccc2NC(=O)C2=COCCO2)cc1	-7	-14	0	37*	5
CCOc1ccc(NC(=O)c2oc3ccccc3c2NC(=O)C(C)(C)C)cc1	x	x	0	x	-6
O=C1Cc2ccccc2C(c2ccc(Cl)cc2)N1 (stereo not given)	-2	-3	0	0	4
CCOc1cc(C(=O)Nc2ccc3c(c2)OCO3)ccc1OCCOc1ccccc1Cl	3	-9	1	32*	0

Screens: PubChem BioAssay, National Center for Advancing Translational Sciences (NCATS)
